Results reported in PubChem BioAssay (Tox21).
Inconclusive results are not listed. A call without a number means that no potency is given here. Activity calls are given as the source filed them. Calls come from the whole dose curve; as a rule, active = well fitted cell-killing curve with a large enough effect in the repeat runs; inconclusive = weak or mixed curves, or effect the other way; inactive = no such curve, though single readings can be large or run the other way. Non-standard residues stand in square brackets, D forms with d. Residues, ends and D or L forms follow the SMILES beside them. Orn = NCCC[C@H](N)C(=O)O

test: qHTS assay to identify small molecule antagonists of the glucocorticoid receptor (GR) signaling pathway - cell viability counter screen (AID 720693); conditions: GR-bla HeLa viability, CellTiter-Glo luminescence, 18 h, with 5 nM dexamethasone present; series mostly up to 58.5 µM; note: nearly all actives have a fitted effect of over 55% in size
Source text: National Center for Advancing Translational Sciences [NCATS]
NIH Chemical Genomics Center [NCGC]
U.S. Environmental Protection Agency [EPA]
National Institutes of Environmental Health Sciences [NIEHS]
National Toxicology Program [NTP]
U.S. Food and Drug Administration [FDA]
The Glucocorticoid receptor (GR) is one of the members of the nuclear receptor family of ligand-dependent transcription factors. GR plays a critical role in carbohydrate, protein and lipid metabolisms and programmed cell death. CellSensor GR-bla HeLa cell line (Invitrogen) contains a beta-lactamase reporter gene under the control of the glucocorticoid response element stably integrated into HeLa cells, a cervical cancer cell line that expresses glucocorticoid receptor. The activation of the reporter gene under culture conditions can be detected by fluorescence intensity. This cell line has been used to screen the Tox21 10K compound library and to identify the compounds that inhibit the GR signaling. The cytotoxicity of the Tox21 compound library against the GR-bla HeLa cell line was tested in parallel by measuring the cell viability using CellTiter-Glo assay in the same wells.
Tox21 Assay Protocol Summary:
The GR-bla HeLa cells were dispensed at 1500 cells/5 ul/well in 1536-well black wall/clear bottom plates using a Multidrop Combi (ThermoFisher Scientific, Waltham, MA) dispenser. After the assay plates were incubated at a 37 C/5% CO2 incubator for 4 hours, 23 nL of compounds dissolved in DMSO, positive controls or DMSO only was transferred to the assay plate by a pintool station (Kalypsys, San Diego, CA), followed by addition of 1 uL of dexamethasone (5 nM, final concentration in the well). The plates were incubated at 37 C for 18 hours. After 1 uL of LiveBLAzerTM B/G FRET substrate was added using a Flying Reagent Dispenser (Aurora Discovery, San Diego, CA), the plates were incubated at room temperature (RT) for 2 hours, and fluorescence intensity was measured by an Envision plate reader (PerkinElmer, Shelton, CT). After measurement of bla assay, 3 ul CellTiter-Glo (Promega, Madison, WI) was added to measure the cytotoxicity and the plates were then incubated at RT for 30 min. The luminescence was measured using a ViewLux (Perkin Elmer) plate reader.
Potency is the fitted concentration of half-maximal effect.

SMILES | Potency
O=C(O)c1ccc(NC2OC[C@@H](O)[C@H](O)[C@H]2O)cc1 (stereo not given in full) | inactive
O=C(Cn1cnnn1)N[C@@H]1C(=O)N2C(C(=O)O)=C(CSc3nncs3)CS[C@H]12 | inactive
CC(C)(COP(=O)(O)OP(=O)(O)OC[C@H]1O[C@@H](n2cnc3c(N)ncnc32)[C@H](O)[C@@H]1OP(=O)(O)O)C(O)C(=O)NCCC(=O)NCCS (stereo not given in full) | inactive
O=C(O)/C=C/C(O)c1ccc(Cl)cc1 (stereo not given) | inactive
CC/C(=C(/CC)c1ccc(OP(=O)(O)O)cc1)c1ccc(OP(=O)(O)O)cc1 | inactive
CCCn1c(=O)[nH]c(=O)c2[nH]cnc21 | inactive
CC1CCCC(C)N1NC(=O)c1ccc(Cl)c(S(N)(=O)=O)c1 (stereo not given) | inactive
O=C1c2ccccc2-c2n[nH]c3cccc1c23 | inactive
CN(C)CCOc1ccc(/C(=C(/CCCl)c2ccccc2)c2ccccc2)cc1 | inactive
CCCCCCCCCCCCCC(=O)OCC(COP(=O)([O-])OCC[N+](C)(C)C)OC(=O)CCCCCCCCCCCCC (stereo not given) | inactive
CN(C)CCC(O)(c1ccccc1)c1ccccc1Cl (stereo not given) | inactive
Nc1cc(Cl)c(NC2=NCCN2)c(Cl)c1 | inactive
Cc1ccc(Cl)c(N)c1Cl | inactive
NC(=O)[C@@H]1CCCN1C(=O)[C@H](Cc1cnc[nH]1)NC(=O)[C@@H]1CCC(=O)N1 | inactive
C=C(Nc1ccc(OCC)cc1)Nc1ccc(OCC)cc1 | inactive
C[C@@H]1O[C@@H]1P(=O)(O)O | inactive
NC(=S)NS(=O)(=O)c1ccc(N)cc1 | inactive
CCCCCCCCCCCCCCCC(=O)OC[C@H](COP(=O)([O-])OCC[N+](C)(C)C)OC(=O)CCCCCCCCCCCCCCC | inactive
C=C1[C@@H]2CC[C@@H](C2)C1(C)C | inactive
C=C1C(CCl)(CCl)C2(Cl)C(Cl)C(Cl)C1(Cl)C2(Cl)Cl (stereo not given) | 13.4 µM (active)

SMILES | Potency
OCCCNc1ccccc1 | inactive
CC(=O)Nc1ccc(OC(C)=O)cc1 | inactive
CSCCC(N)C(=O)O (stereo not given) | inactive
CN[C@H](CC(C)C)C(=O)N[C@H]1C(=O)N[C@@H](CC(N)=O)C(=O)N[C@H]2C(=O)N[C@H]3C(=O)N[C@H](C(=O)N[C@@H](C(=O)O)c4cc(O)cc(O)c4-c4cc3ccc4O)[C@H](O)c3ccc(c(Cl)c3)Oc3cc2cc(c3O[C@@H]2O[C@H](CO)[C@@H](O)[C@H](O)[C@H]2O[C@H]2C[C@](C)(N)C(O)[C@H](C)O2)Oc2ccc(cc2Cl)[C@H]1O (stereo not given in full) | inactive
CO[C@H](C(=O)[C@@H](O)[C@@H](C)O)C1Cc2cc3cc(O[C@H]4C[C@@H](O[C@H]5C[C@@H](O)[C@H](O)[C@@H](C)O5)[C@@H](O)[C@@H](C)O4)c(C)c(O)c3c(O)c2C(=O)[C@H]1O[C@H]1C[C@@H](O[C@H]2C[C@@H](O[C@H]3C[C@](C)(O)[C@H](O)[C@@H](C)O3)[C@H](O)[C@@H](C)O2)[C@H](O)[C@@H](C)O1 (stereo not given in full) | 1.34 µM (active)
NCC[C@H](O)C(=O)N[C@@H]1C[C@H](N)[C@@H](O[C@H]2O[C@H](CN)CC[C@H]2N)[C@H](O)[C@H]1O[C@H]1O[C@H](CO)[C@@H](O)[C@H](N)[C@H]1O | inactive
C[C@H](O)CN(C)C | inactive
C[S+](CC[C@H](N)C(=O)O)C[C@H]1O[C@@H](n2cnc3c(N)ncnc32)[C@H](O)[C@@H]1O (stereo not given in full) | inactive
COc1cc([C@@H]2c3cc4c(cc3[C@@H](O[C@@H]3O[C@@H]5CO[C@@H](C)O[C@H]5[C@H](O)[C@H]3O)[C@H]3COC(=O)[C@H]23)OCO4)cc(OC)c1O | inactive
C=N[C@@H](C(=O)N[C@@H]1C(=O)N2[C@@H]1SC(C)(C)[C@@H]2C(=O)O)c1ccccc1 | inactive
CNCC(=O)N[C@@H](CCCN=C(N)N)C(=O)N[C@H](C(=O)N[C@@H](Cc1ccc(O)cc1)C(=O)N[C@H](C(=O)N[C@@H](Cc1cnc[nH]1)C(=O)N1CCC[C@H]1C(=O)N[C@@H](C)C(=O)O)C(C)C)C(C)C | inactive
N#Cc1nc(Cl)c(Cl)c(Cl)c1Cl | 19.5 µM (active)
CCC(NC(C)C)C(O)c1ccc(O)c(O)c1 (stereo not given) | inactive
CC(C)C[C@@H]1NC(=O)[C@H](CCCN)NC(=O)[C@H](C(C)C)NC(=O)[C@@H]2CCCN2C(=O)[C@@H](Cc2ccccc2)NC(=O)[C@H](CC(C)C)NC(=O)[C@H](CCCN)NC(=O)[C@H](C(C)C)NC(=O)[C@@H]2CCCN2C(=O)[C@@H](Cc2ccccc2)NC1=O (cyclo(V[Orn]L[dF]PV[Orn]L[dF]P)) | 19 µM (active)
NC(=O)C1c2ccccc2CCc2ccccc21 | inactive
CCCCCCOC(=O)c1cccnc1 | inactive
CS(=O)(=O)c1ccc([C@@H](O)[C@@H](COC(=O)CN)NC(=O)C(Cl)Cl)cc1 | inactive
NCC1CCC(C(=O)O)CC1 (stereo not given) | inactive
COc1ccc(/C=C/C(=O)O)cc1 | inactive
CC(C)[C@H](NC(=O)[C@H](CC(=O)O)NC(=O)[C@H](CCCCN)NC(=O)[C@@H](N)CCCN=C(N)N)C(=O)N[C@@H](Cc1ccc(O)cc1)C(=O)O (H-RKDVY-OH) | inactive
